# High-throughput results from PubChem BioAssay.
# CYP2C9 act: increases human cytochrome P450 2C9 activity. recombinant CYP2C9, luciferin-H conversion, luminescence; stronger effect = higher value; factor 1 = untreated enzyme, 0 = blocked. activation factor at 5 µM. hit rate 1.4% among 96,000;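 active = activation factor of 2 or more for CYP2C9 at a 5 µM dose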;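 note: 0 = sulfaphenazole-blocked wells and 1 = vehicle-only wells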
# CYP2C9 inh: human CYP2C9 inhibition; P11712; CYP2C9 Supersomes, luciferin-H conversion, luminescence; inhibition, % at 5 µM; hit rate 20% among 96,000;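 active = blocking of liver enzyme CYP2C9 beyond about 50% at 5 µM, limit read from the data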
# CYP2C19 inhib: human CYP2C19 inhibition | P33261 | CYP2C19 Supersomes, luciferin-H EGE luminescence, 30 min | inhibition, % at 5 µM | hit rate 21% among 96,000;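 active = CYP2C19 inhibition above a set limit at 5 µM in the primary screen, cut at about 50% in these data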;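 note: plate controls were negative control wells for no effect and 2.5 mM tranylcypromine positive control for full effect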
# Target sequence (P33261 whole entry, looked up): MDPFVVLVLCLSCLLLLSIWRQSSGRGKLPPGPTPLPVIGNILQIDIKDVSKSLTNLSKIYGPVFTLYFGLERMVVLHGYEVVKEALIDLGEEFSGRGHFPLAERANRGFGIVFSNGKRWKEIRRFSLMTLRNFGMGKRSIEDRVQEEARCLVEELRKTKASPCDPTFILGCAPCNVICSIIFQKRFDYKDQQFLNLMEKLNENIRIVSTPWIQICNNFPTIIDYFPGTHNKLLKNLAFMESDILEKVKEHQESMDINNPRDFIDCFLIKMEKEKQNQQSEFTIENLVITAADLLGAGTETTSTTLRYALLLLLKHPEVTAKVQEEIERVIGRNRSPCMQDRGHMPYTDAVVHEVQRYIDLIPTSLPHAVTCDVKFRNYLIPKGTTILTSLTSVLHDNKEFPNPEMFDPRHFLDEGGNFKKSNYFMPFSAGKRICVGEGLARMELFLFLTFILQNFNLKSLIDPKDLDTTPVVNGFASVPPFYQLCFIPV
# CYP2C19 act: cytochrome P450 2C19 (human) activation; recombinant CYP2C19, luciferin-H EGE luminescence; stronger effect = higher value; 0 = fully inhibited enzyme, 1 = untreated enzyme; 96,000 tested, under 10 active; AID 1025; activation factor at 5 µM; P33261;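 active = activation factor of at least 2 at 5 µM in the primary screen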;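 note: 0 = wells with 2.5 mM tranylcypromine and 1 = vehicle-only wells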
# PostGolgi ctrl: growth of the yeast control strain, post-Golgi counter-screen; efflux-deficient yeast background strain, growth absorbance A615, 16 h; inhibition, % at 10 µM; hit rate 5% among 98,000; AID 738
# PostGolgi yeast: growth inhibition of a yeast mutant, post-Golgi transport screen; AID 739; post-Golgi transport phenotypic cell assay; hit rate 0.9% among 98,000; inhibition, % at 10 µM;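 note: yeast cells grown in 1536-well plates; yeast grown about 18 h at 30C before absorbance read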
# Starred values were filed as active, the others as inactive; / = no result given. The list is not random: actives were taken first. Their share in the collection is about 32%. Cut-off read from the data, not from the text of the source, unless noted: active = inhibition above about 30%; inactive = the rest.
SMILES,CYP2C9 act,CYP2C9 inh,CYP2C19 inhib,CYP2C19 act,PostGolgi ctrl,PostGolgi yeast
C=CCNc1nc2c(c(=O)[nH]c(=O)n2C)n1Cc1cccc(C)c1,/,/,/,/,1.0,-3.0
O=C(CN(C(=O)CCC(=O)Nc1nccs1)c1ccc2c(c1)OCCO2)NCc1ccco1,0.8,15.5,44.1,0.6,5.7,26.9
CC(C)(C)C1CCC(=O)C(C2(O)C(=O)Nc3ccccc32)C1 (stereo not given),1.3,-27.0,6.4,0.9,4.8,7.1
CCOc1ccc(-n2ccnc2SCC(=O)NCc2ccc3c(c2)OCO3)cc1,0.4,64.2*,81.4*,0.2,6.2,-6.8
CCOCCn1c(N(C)Cc2ccccc2)nc2c1c(=O)[nH]c(=O)n2C,0.7,26.5,22.1,0.8,13.4,-4.6
CC(=O)Nc1ccc(S(=O)(=O)Oc2cccc(N3C(=O)C4CCCCC4C3=O)c2)cc1 (stereo not given),0.2,75.1*,40.7,0.6,-2.4,1.6
Cc1ccc(NC(=O)Nc2nc(-c3ccc(C)s3)cs2)cc1,0.8,24.9,17.9,0.8,1.4,-5.7
Cc1ccc(C=C2C(=O)c3ccccc3C2=O)s1,0.5,48.0,13.0,0.9,13.4,0.7
Cc1cc(OCC(=O)N2CCOCC2)cc2oc(=O)c3ccccc3c12,/,/,/,/,8.8,3.3
CCOC(=O)Cc1csc(NC(=O)c2cccs2)n1,0.2,76.9*,88.3*,0.1,-3.7,-0.8
COc1ccccc1N1CCN(S(=O)(=O)c2cnc[nH]2)CC1,0,100.3*,95.0*,0.1,2.5,-2.7
O=c1[nH]c(SCc2ccc(Cl)cc2)nc2c1CCC2,0.5,47.2,27.5,0.7,16.7,1.1
CC1CN(Cc2ccc(Cl)cc2Cl)CC(C)O1 (stereo not given),0.9,14.6,53.5*,0.5,5.1,-18.9
N/C(CCCN1CCCCC1)=N/O,1.1,-14.1,-4.5,1,-8.0,-7.2
COc1ccc(OC)c(S(=O)(=O)Nc2ccccc2C)c1,0.8,22.6,86.9*,0.1,4.1,-28.2
CCOC(=O)C1C(=O)NC(c2ccccc2)=NC1c1ccc(F)cc1 (stereo not given),0.6,38.7,58.2*,0.4,6.0,18.4
CCOC(=O)c1cccc(NC(=O)N[C@@H](C)C(=O)OC)c1,0.9,6.0,13.0,0.9,1.0,4.4
Cc1ccc(NCc2nnc(SCC(=O)Nc3ccccc3)n2CC2CCCO2)c(C)c1 (stereo not given),0.5,48.9,52.3*,0.5,2.4,5.6
O=C(Cc1coc2ccc3ccccc3c12)NCc1ccccc1,2.8*,-183.7,86.2*,0.1,25.7,0.4
CCN1C(=O)c2cccc3c(S(=O)(=O)Nc4ncccc4C)ccc1c23,0.4,55.5*,23.1,0.8,5.7,-0.3
CC(NC(=O)c1ccc(CS(=O)(=O)Cc2ccccc2F)o1)c1ccc2c(c1)OCCO2 (stereo not given),/,/,/,/,8.2,1.4
Cc1ccc(C(=O)Oc2ccc(C(=O)COC(=O)c3cnccn3)cc2)cc1,0.9,13.2,5.6,0.9,12.5,-5.0
CCc1nc(N2CCC(C)CC2)c2oc3ccccc3c2n1,1,-2.1,-7.6,1.1,25.9,-5.0
CC(NC(=O)/C(C#N)=C/c1cn[nH]c1-c1ccccc1)c1ccccc1 (stereo not given),0.7,29.3,39.1,0.6,-1.2,-4.2
CC(=O)Nc1ccc(N2CCCCC2)c(C(=O)Nc2cccc(C)c2)c1,0.4,56.7*,50.3*,0.5,31.2*,-16.9
SMILES,CYP2C9 act,CYP2C9 inh,CYP2C19 inhib,CYP2C19 act,PostGolgi ctrl,PostGolgi yeast
CNc1nc(SCc2ccc(C)cc2)nc2c1CCCC2,0.3,72.7*,96.0*,0,33.3*,10.1
COc1ccccc1C1/C(=C(/O)c2ccccc2)C(=O)C(=O)N1CC(C)O (stereo not given),1,4.7,-4.0,1,-0.3,2.2
COC(=O)c1ccc(C2C(C(=O)Nc3ccc(C)cc3C)=C(C)Nc3ncnn32)cc1 (stereo not given),0.7,25.2,61.7*,0.4,-1.8,-4.0
CN(C)S(=O)(=O)c1ccc(S(=O)(=O)Nc2ccc3c(c2)oc2ccccc23)cc1,0.7,28.0,-18.5,1.2,10.7,-3.3
CC(C)CCNC(=O)C(c1ccco1)N(Cc1cccs1)C(=O)Cn1nnc2ccccc21 (stereo not given),0.4,59.0*,73.2*,0.3,-3.5,-14.1
Cc1cc(C)n(S(=O)(=O)/C=C/c2ccccc2)n1,1.2,-24.5,73.9*,0.3,2.1,11.9
CCOC(=O)CCCNC(=O)COC(=O)c1ccc(O)cc1,2.6*,-164.0,-13.2,1.1,8.4,-1.0
Cc1ccc(-c2cc(-c3ccc(Cl)cc3)c(C#N)c(N)n2)o1,0.4,57.3*,75.4*,0.2,7.6,7.0
CCC(C)(C)n1nnnc1CN(Cc1ccco1)Cc1cc2cc3c(cc2[nH]c1=O)OCO3,0.9,9.8,30.8,0.7,3.9,9.2
Clc1ccc(OCCSCc2nc3ccccc3[nH]2)cc1,0.4,57.2*,63.5*,0.4,15.1,-2.5
CC1CCCCC1NS(=O)(=O)c1ccc(-n2cnnn2)cc1 (stereo not given),1,0.5,88.2*,0.1,12.6,3.2
CN(C)S(=O)(=O)N1CCN(S(=O)(=O)c2ccc3ccccc3c2)CC1,1.1,-6.7,6.1,0.9,8.5,-11.7
C/C(=N\OC(=O)c1ccccc1F)c1nccs1,1,3.3,10.3,0.9,10.1,9.9
Cc1cccc(Nc2nc(NCc3ccco3)nc(N3CCOCC3)n2)c1,0.1,91.5*,82.0*,0.2,0.7,2.6
Fc1ccc(SCCc2ccncc2)cc1,0.2,82.2*,97.0*,0,6.2,8.8
CCCc1cc(C(=O)Nc2sc(C)c(C)c2C(=O)OCC)no1,1.8,-79.4,-12.7,1.1,12.0,1.5
Cn1nnc2cc(NC(=O)N3CC4(C)CC3CC(C)(C)C4)ccc21 (stereo not given),0.8,17.9,8.2,0.9,1.9,-7.6
O=C1CC(C(=O)NCc2ccccc2)C2(CCCC2)O1 (stereo not given),0.9,6.2,39.2,0.6,0.6,0.1
COc1ccc(C2SCCN2S(=O)(=O)c2ccc(F)cc2)cc1OC (stereo not given),1.8,-81.6,55.8*,0.4,24.0,-6.0
COc1ccc(OC)c(C(c2nnnn2CCc2ccccc2)N2CCN(c3ccccc3)CC2)c1 (stereo not given),0.6,44.2,41.4,0.6,14.3,-8.4
CCOC(=O)c1ccc(NC(=O)CCS(=O)(=O)c2ccc(Br)s2)cc1,0.5,51.3*,29.4,0.7,7.8,-1.1
